According to PubChem BioAssay (NCI):
This is part of a sample that, as a whole, favours compounds with a hit. Of some 83,000 tested, about 20% had one in any assay.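 48-hour exposure, single concentration, 96-well plates; percent growth endpoint where 0 means no net growth. Active: below 10.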 Unmarked numbers belong to inactive results. Active and inactive are the calls of the source.

Tests used:
Experiment in all cases: NCI-60 one-dose screen, 48 h (100 = growth as untreated, 0 = no growth, -100 = all killed)
Details in all cases: 10 µM unless noted
HCT-15 colon = tested on: HCT-15 colon
HT29 colon = tested on: HT29 colon
SNB-75 CNS = tested on: SNB-75 CNS
SNB-19 CNS = tested on: SNB-19 CNS
U251 CNS = tested on: U251 CNS
PC-3 prostate = tested on: PC-3 prostate
SK-MEL-5 melanoma = tested on: SK-MEL-5 melanoma
UACC-62 melanoma = tested on: UACC-62 melanoma
LOX IMVI melanoma = tested on: LOX IMVI melanoma
SK-MEL-28 melanoma = tested on: SK-MEL-28 melanoma

| Structure (SMILES) | growth (HCT-15 colon) | growth (HT29 colon) | growth (SNB-75 CNS) | growth (SNB-19 CNS) | growth (U251 CNS) | growth (PC-3 prostate) | growth (SK-MEL-5 melanoma) | growth (UACC-62 melanoma) | growth (LOX IMVI melanoma) | growth (SK-MEL-28 melanoma) |
| --- | --- | --- | --- | --- | --- | --- | --- | --- | --- | --- |
| COc1ccccc1C(=O)Nc1cccc(NC(=O)c2ccoc2C)c1 | 28.7% | 6.04% (active) | 19.3% | 30.4% | 21.9% | 30.5% | 20.5% | 29.7% | 37.3% | 60.1% |
| C=C(C)[C@@H]1CCC[C@]2(C(=O)O)CC[C@]3(C)[C@@H](CC[C@@H]4[C@@]5(C)C/C(=C/c6ccncc6)C(=O)C(C)(C)[C@@H]5CC[C@]43C)[C@@H]12 | 5.49% (active) | 14.8% | 52.6% | 46.1% | 17% | 27.4% | 10.6% | 26.8% | -9.49% (active) | 48.4% |
| CC(=O)c1ccc(Nc2nccc(-c3ccc4ccccc4c3)n2)cc1 | 85.7% | 91.4% | 91.8% | 94.9% | 95.5% | 91.5% | 97.6% | 88% | 99% | 107% |
| N#C/C(=C\c1ccc(-c2cccc(C(F)(F)F)c2)o1)c1ccccc1 | 62.5% | 86.3% | 85% | 99.1% | 100% | 90.4% | 92.6% | 71.4% | 86.5% | 98.4% |
| COc1ccc(/C=C/C(=O)c2cc3c(N)c(C(=O)Nc4cccc(Cl)c4C)sc3nc2C)cc1 | 5.62% (active) | -2.08% (active) | 21.3% | 5.32% (active) | -20% (active) | 22.7% | -28.9% (active) | 26.9% | -44.6% (active) | 43.7% |
| COC(=O)c1c2c(c(C)[n+]([O-])c1C)C(=O)C(NCc1ccc(OC)cc1)=CC2=O | 9.67% (active) | 9.48% (active) | 127% | 5.27% (active) | -13.9% (active) | 4.67% (active) | -53.1% (active) | -27.9% (active) | 19% | 61.9% |
| Oc1ccc(/C=C/c2ccc(O)cc2)cc1 | 33.3% | 101% | 46.9% | 89.2% | 39.1% | 55.3% | 52% | 37.4% | 44.4% | 76.9% |
| CNC1=C([N+](=O)[O-])C(c2ccc(OC)cc2)C(C#N)=C(c2cccs2)O1 (stereo not given) | 108% | 118% | 95.5% | 105% | 101% | 101% | 100% | 101% | 95.3% | 122% |
| CCNC(=O)Oc1ccc(/C(=C(/CC)Cc2ccccc2)c2ccc(OCCN3CCCC3)cc2)cc1 | 73.1% | 98.6% | 85.5% | 93.4% | 91.7% | 75% | 91.7% | 98.3% | 91.4% | 99% |
| COc1cc2c(c(OC)c1OC)C(=O)CC(c1cccc(NC(=O)c3ccc(C#N)cc3)c1)O2 (stereo not given) | 75.7% | 84.9% | 74.9% | 92% | 80.5% | 53% | 43.2% | 33.9% | 65.7% | 90.6% |
| Nc1c(C(=O)Nc2cccc(Cl)c2)sc2nc3c(cc12)CCCC3 | 78.8% | 68.2% | 101% | 92.2% | 89.3% | 80.2% | 88.2% | 70.2% | 93% | 91.1% |
| CN(Cc1cc(Br)cc(Br)c1O)Cc1cc(Br)cc(Br)c1O | 22.2% | 32.9% | 61.5% | 40.5% | 32.8% | 39.5% | 3.66% (active) | 18.8% | 34.6% | 74% |
| Nn1c(=O)c(=O)[nH]c2c(cnn2-c2ccccc2)c1=O | 101% | 110% | 92.5% | 103% | 105% | 106% | 101% | 102% | 101% | 113% |
| Cn1ccc(=O)nc1 | 24.1% | 20.6% | 104% | 84.6% | 77.8% | 69.6% | 99.3% | 74.8% | 76.8% | 109% |
| COc1cc(/C=C2\CN(S(=O)(=O)c3ccccc3)C/C(=C\c3cc(CN4CCCCC4)c(O)c(OC)c3)C2=O)cc(CN2CCCCC2)c1O | -73.8% (active) | -66.7% (active) | -91.7% (active) | -30.1% (active) | -76.7% (active) | -36.3% (active) | -94.8% (active) | 71% | -87% (active) | -90.3% (active) |
| S=c1[nH]c(=S)c2c(-c3ccccc3)c(-c3ccccc3)oc2[nH]1 | 99.1% | 102% | 95.2% | 96.2% | 95.9% | 103% | 108% | 93.9% | 96.5% | 105% |
| CNC1=CC(=O)c2c(C(=O)OC)c(C)[n+]([O-])c(C)c2C1=O | 49.1% | 16.5% | 147% | 81.5% | 64% | 61.9% | -47.9% (active) | 27.3% | 34.4% | 96.3% |
| CCOc1ccc(-n2nc(C(=O)NCc3ccccc3OC)nc2-c2cc(OC)c(OC)c(OC)c2)cc1 | 29% | 40.6% | 30% | 45.2% | 42.5% | 24.6% | -1.22% (active) | 37% | 36.3% | 36.6% |
| CCc1n(Cc2ccc3ccccc3n2)cc[n+]1Cc1ccc2ccccc2n1 | 92.2% | -4.83% (active) | 29.5% | 20.9% | 12.3% | 19% | -36.3% (active) | 12.4% | 26.1% | 15.9% |
| CSc1nn2c(-c3ccc4ccccc4c3)ccnc2c1C#N | 15.4% | 2.83% (active) | -7.71% (active) | 18.3% | 6.98% (active) | 45.8% | 10.1% | 18.8% | 21.7% | 38.9% |
| CCCCNc1cc(-c2cn[nH]c2-c2cc(C)cc(OC)c2)nc(-c2cccnc2)n1 | 82.7% | 95.1% | 76.2% | 95.6% | 87.3% | 80.9% | 77.4% | 80.2% | 91.2% | 96.4% |
| CCN1C(=O)N(CC)C2Nn3c(s/c(=C\c4ccccc4Br)c3=O)=NC21 (stereo not given) | 18.6% | 4.78% (active) | -1.27% (active) | 26.6% | 4.95% (active) | 32.1% | 13% | 22.8% | 20.9% | 42.1% |
| O=C(Cc1ccccc1)Nc1cccc(N=Cc2ccccc2O)c1 | 102% | 113% | 73.8% | 99.2% | 94.3% | 93.4% | 106% | 101% | 100% | 111% |
| CN1C(=O)/C(=C/c2ccc(C(=O)Nc3ncc(Cc4cccc(Cl)c4)s3)cc2)SC1=S | 35.3% | 61.1% | 73.6% | 73.5% | 65.2% | 73.3% | 25.7% | 20.4% | 22.7% | 63.4% |
| Cc1nc2c(=O)nc3s/c(=C\c4ccco4)c(=O)n3c2nc1C | 106% | 100% | 85.4% | 96.8% | 93.5% | 97.6% | 104% | 92.4% | 90.2% | 100% |
| COc1ccc(/C=C/C(=O)c2ccc(NC(=O)CSc3nc4c([nH]3)c(=O)n(C)c(=O)n4C)cc2)cc1OC | 89% | 103% | 82.3% | 62.5% | 49.6% | 94.6% | 92% | 81.4% | 78.3% | 95.7% |
